15 compounds from PubChem BioAssay (NCI) can be followed below.

Values joined by “and” are separate entries in the source; they are usually repeats but may differ in a detail not shown here. Identical values can stand only once. About 83,000 compounds went through this panel and 20% of them were active in at least one assay; those are over-represented in the sample as a whole.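 In brief: 96-well plates, 48 h treatment, single concentration, percent growth endpoint.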 Some structures have more than one record in an assay (separate samples or runs), and their calls can disagree. Active and inactive are the calls of the source. The calls were made as follows: active = growth percent below 10; inactive = the rest.

Holding throughout (assay): NCI-60 one-dose screen, 48 h (100 = growth as untreated, 0 = no growth, -100 = all killed)
Conditions in all cases: 10 µM unless noted

The subject of experiment [1] is NCI-H226 lung.
For experiment [2], the system named is NCI-H322M lung.
Experiment [3] deals with NCI-H460 lung.
Experiment [4] deals with HOP-92 NSCLC.
The subject of experiment [5] is 786-0 renal.
The subject of experiment [6] is COLO 205 colon.
Experiment [7] deals with NCI-H522 lung.
The test system of experiment [8] is A549/ATCC NSCLC.
For experiment [9], the system named is HOP-62 NSCLC.

As for `CCOC(=O)C(CNc1ccccc1)C(=O)OCC`, the growth is 95.2% (inactive) in experiment [1]; 105% (inactive) in [2]; 103% (inactive) in experiment [3]; 85.6% (inactive) in [4]; 100% (inactive) in [5]; 106% (inactive) in [6].
On to `Cc1nn(-c2ccccc2)nc1C(=O)Nc1ccccc1C(=O)NCC1CC1`, for which the growth in experiment [1] is 98.1% (inactive) and 45.7% (inactive); in experiment [2], 111% (inactive) and 76.7% (inactive); in experiment [3] it was 94.3% (inactive) and 26.8% (inactive); in experiment [4] it was 75.8% (inactive); in experiment [7], 91.9% (inactive); in [8], 67.8% (inactive) and 38.7% (inactive). The growth in experiment [5] was 110% (inactive) and 35.1% (inactive); in experiment [6] it was 95.3% (inactive) and 52.8% (inactive).
Turning to `NC(=S)NS(=O)(=O)c1ccc(N)cc1`, the growth in experiment [1] was 96% (inactive); in experiment [9] it was 96.7% (inactive); in experiment [3], 109% (inactive); in [4] it was 103% (inactive); in [7] it was 102% (inactive); in experiment [8], 101% (inactive). Moreover, the growth in experiment [5] was 105% (inactive); in [6], 108% (inactive).
As for `CC1=C(/C=C/C(C)=C/C=C/C(C)=C/C=N/NC(=S)NC(=S)N/N=C/C=C(C)/C=C/C=C(C)/C=C/C2=C(C)CCCC2(C)C)C(C)(C)CCC1`, the growth in experiment [1] was -66.4% (active) and -86.6% (active); in experiment [2], 85.1% (inactive) and 63.8% (inactive); in experiment [9] it was -7.59% (active); in experiment [3], 8.37% (active) and -6.69% (active); in experiment [4], -0.81% (active) and -9.45% (active); in [8] it was 17.3% (inactive) and 3.05% (active). Besides, the growth is -41.4% (active) and -58.8% (active) in experiment [5]; -79.7% (active) in experiment [6].
Consider `Cc1ccc(-c2noc(C)n2)cc1`, for which the growth was 93.8% (inactive) in [1]; 100% (inactive) in [9]; 106% (inactive) in experiment [3]; 92.1% (inactive) in [4]; 99.3% (inactive) in experiment [7]; 93.6% (inactive) in experiment [8]. In addition, the growth in experiment [5] was 102% (inactive); in experiment [6], 113% (inactive).
In the case of `N#CCCOc1ccccc1`, the growth in experiment [1] was 110% (inactive); in [9], 95.3% (inactive); in [3] it was 105% (inactive); in [4], 84.6% (inactive); in [7], 87.7% (inactive); in [8] it was 96.7% (inactive). The growth in experiment [5] is 98.2% (inactive); in experiment [6], 106% (inactive).
As to `CC1=C[C@H]2c3c(c(O)c(O)c4oc5cc(O)cc(O)c5c(=O)c34)[C@H](c3cc(O)c(O)c4oc5cc(O)cc(O)c5c(=O)c34)[C@H]2C(C)(C)C1`, the growth is 2.7% (active) and -31.2% (active) in experiment [1]; 12.1% (inactive) and -11.1% (active) in [2]; -16.2% (active) in experiment [9]; -41.5% (active) and -57.7% (active) in experiment [3]; -8.6% (active) and -43.8% (active) in [4]; -10% (active) and -37.5% (active) in [8]. Further, the growth was -18.9% (active) and -42.3% (active) in experiment [5]; -44.6% (active) in [6].
For `CC(C(=O)O)n1cc(C#N)c(=O)[nH]c1=O` (stereo unspecified), the growth was 93.3% (inactive) and 94.8% (inactive) in [1]; 92.5% (inactive) and 98.8% (inactive) in [9]; 115% (inactive) and 112% (inactive) in experiment [3]; 93.2% (inactive) and 98.4% (inactive) in experiment [4]; 103% (inactive) and 108% (inactive) in experiment [8]; 119% (inactive) and 101% (inactive) in experiment [5]. Further, the growth in [6] was 103% (inactive) and 112% (inactive).
In the case of `CC1=NN(c2ccccc2)C(=O)C1C(=O)c1ccccc1` (stereo unspecified), the growth in experiment [1] is 92.6% (inactive); in experiment [2] it was 110% (inactive); in [9], 111% (inactive); in experiment [3], 108% (inactive); in [4] it was 78.4% (inactive); in experiment [8] it was 91.5% (inactive). Further, the results for the growth in experiment [5] and in experiment [6] were 101% (inactive) and 106% (inactive), respectively.
Regarding `CC12CCC(CC1)C(C)(C)O2`, the growth in [1] is 104% (inactive); in experiment [2], 101% (inactive); in experiment [4], 105% (inactive); in experiment [7] it was 95% (inactive); in [8] it was 102% (inactive); in experiment [5], 94.5% (inactive). The growth in [6] was 110% (inactive).
Take `O=C1c2c(O)cc(O)cc2OC(c2ccc(O)c(O)c2)C1O` (stereo unspecified): the growth in experiment [1] is 109% (inactive); in experiment [2], 126% (inactive); in experiment [9], 110% (inactive); in experiment [3], 107% (inactive); in experiment [4], 108% (inactive); in [8], 105% (inactive). Also, in experiment [6], the growth is 119% (inactive).
As for `CC(C)(C)c1ccc(O)c(CNC2CCCCC2)c1`, the growth in [1] was 96.5% (inactive) and 81.2% (inactive); in [2], 97.6% (inactive) and 100% (inactive); in experiment [9] it was 119% (inactive) and 88.9% (inactive); in experiment [4], 72.4% (inactive) and 84.3% (inactive); in [8], 99.2% (inactive) and 84.7% (inactive); in [5], 96.1% (inactive) and 80.4% (inactive). In addition, the growth in experiment [6] was 9.74% (active) and 107% (inactive).
As for `COc1cc2c(Nc3ccc(Cl)c(Cl)c3F)ncnc2cc1OCC1C[C@@H]2CN(C)C[C@@H]2C1` (stereo partly specified), the growth was -65.1% (active) and 46% (inactive) in experiment [1]; -96.4% (active) and 21.5% (inactive) in experiment [2]; -87.2% (active) and 16.6% (inactive) in experiment [9]; -79.4% (active) and 21.6% (inactive) in experiment [3]; -84.5% (active) and 16.3% (inactive) in experiment [4]; -80.7% (active) and -36.8% (active) in experiment [7]. In addition, the growth in experiment [8] is -92.8% (active) and 15.8% (inactive); in experiment [5], -91.9% (active) and -22.5% (active); in [6] it was -84.6% (active) and -25.1% (active).
Regarding `CNC(=O)c1cccnc1`, the growth in [1] is 107% (inactive); in [2], 110% (inactive); in experiment [3] it was 109% (inactive); in experiment [4], 109% (inactive); in [7], 91.4% (inactive); in [8], 92.8% (inactive). The growth in experiment [5] is 99.6% (inactive); in experiment [6], 121% (inactive).
For `COc1cc(C(=O)c2ccc3c(c2)OCO3)cc(OC)c1OC`, the growth in experiment [1] was 52.4% (inactive) and 72.9% (inactive); in [2], 41% (inactive) and 55.4% (inactive); in experiment [9], 38.8% (inactive) and 41.6% (inactive); in experiment [3] it was 14.3% (inactive) and 10.9% (inactive); in experiment [4], 37.9% (inactive) and 62.8% (inactive); in experiment [7], 44.6% (inactive) and -30.4% (active). Further, the growth was 33.9% (inactive) and 34.9% (inactive) in [8]; 56.2% (inactive) and 46% (inactive) in experiment [5]; 19.2% (inactive) and 20.8% (inactive) in experiment [6].
